The campaign covered roughly 63,000 compounds. About 1,100 (1.7%) were called active. The entries come from a sample that favours actives as a whole. Potency and affinity values are given separately. Unmarked numbers belong to inactive results.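 How the source made its calls: active means compounds whose percent cytotoxicity in the single-dose primary screen, scaled between solvent and toxic-drug controls, exceeds 50; inactive means the rest.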
assay: viability loss of HPDE-C7K cells – cell-based, fluorescence, HTS, primary screen (AID 431); conditions: HPDE-C7K KRASV12 cells, Alamar Blue viability, 48 h; at 10 µM; hits give high values;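 further: 0% = DMSO solvent wells and 100% = doxorubicin-treated wells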

Compound	cytotoxicity
COC(=O)c1sccc1NC(=O)CN1CCN(c2ccc(F)cc2)CC1	10.5%
CCOC(=O)c1ccccc1NC(=O)Cn1c(-c2nonc2N)nc2ccccc21	58.5% (active)
Cc1n[nH]c(C)c1S(=O)(=O)Nc1ccc2c(c1)OCCO2	4.3%
O=C(Nc1cccc(-c2nnc(-c3ccccc3)o2)c1)c1ccco1	3.5%
CC(=O)Oc1cccc2c1C(=O)c1c(OC(C)=O)cc(C(=O)O)cc1C2=O	8.1%
CCOC(=O)C1CCN(Cc2ccc(O)c3ncccc23)CC1	-4.5%
CCn1c2ccccc2c2cc(C3C(C#N)=C(N)OC4=C3C(=O)CC(C)(C)C4)ccc21 (stereo not given)	-10.7%
COc1cc(C2C(C(=O)c3cccs3)=C(O)C(=O)N2c2cc(C)on2)ccc1O (stereo not given)	14.5%
C=CCN(CC=C)S(=O)(=O)c1ccc2nsnc2c1	-22.3%
Cc1nnc2n(Cc3ccccc3)c(=O)c3c4c(sc3n12)CN(Cc1ccccc1)CC4	1.6%
Cc1nnc(SCC(=O)Nc2ncc(Cc3ccc(F)cc3)s2)n1N	-4.8%
CCN1CCN(Cc2nc(N)nc(Nc3ccc(C)c(C)c3)n2)CC1	-24.7%
O=C(CCN1CCc2ccccc21)c1ccc2c(c1)OCCO2	4.4%
CC(=O)N(c1ccc2oc(=O)sc2c1)S(=O)(=O)c1cccs1	14.7%
CC(C)(C)C(=O)Cn1c(NCCCO)nc2ccccc21	-18.5%
CCOc1cc(C)c(Cl)cc1S(=O)(=O)n1nnc2ccccc21	52.2% (active)
CCSC1=C(C#N)C2(CCCCC2)C(C#N)=C(N)N1	1.2%
c1cn2c(NC3CCCC3)c(-c3ccc(N4CCOCC4)cc3)nc2cn1	7.8%
CCCNc1nc2c(c(=O)[nH]c(=O)n2C)n1Cc1ccc(F)cc1	8.2%
Cn1cc(/C=N/n2cnc3scc(-c4ccccc4)c3c2=O)c2ccccc21	48.5%
Fc1cc2ncn(Cc3ccccc3)c2cc1F	-20.3%
Cc1cccc2cc(C#N)c(N3CCN(C)CC3)nc12	1.8%
CCOC(=O)c1c(C)[nH]c(C(=O)CSc2nnnn2-c2ccccc2)c1C	-2.7%
Cc1ccc(S(=O)(=O)NC(=O)NC(C)(C)C)cc1	12.4%
CCCCc1ccc(NC(=O)CSC2=C(C#N)C(c3ccco3)C3=C(CCCC3=O)N2)cc1 (stereo not given)	79.6% (active)

Compound	cytotoxicity
O=C(Nc1ccc(N2CCOCC2)c(Cl)c1)c1ccco1	-11.5%
FC(F)(F)c1cc(-c2ccco2)nc(NCc2ccco2)n1	-0.2%
CCOC(=O)C1CCCN(c2nc3ccccc3nc2C(C#N)C(=O)OCCOC)C1 (stereo not given)	53.1% (active)
CCC(C)[C@@H](C(=O)Nc1ccc(OC)c(OC)c1)N1Cc2ccccc2C1=O (stereo not given in full)	-0.4%
CCn1ncc(C2=NOC(C(=O)NCc3ccc(Cl)cc3)C2)c1C (stereo not given)	59.3% (active)
COCCn1c(Cc2ccccc2)nnc1SCC(=O)NC(C)C	-14.6%
CCCC(=O)NC(c1ccco1)c1cc(Cl)c2cccnc2c1O (stereo not given)	59.2% (active)
COc1ccc(-c2nc(SCC(=O)NCc3ccco3)c(-c3ccccc3)[nH]2)cc1OC	-6.7%
Cc1cccc(C)c1OCC(=O)Nc1cccc(NC(=O)c2ccco2)c1	2.8%
CCCCCc1c(C)nc(Nc2nc(C)c3cc(OC)ccc3n2)[nH]c1=O	9.7%
CCOCC(=O)Nc1nc2ccc(OCC)cc2s1	4.3%
O=C(Nc1ccc(Br)cc1F)c1ccncc1	-12.6%
CCCCC(c1nnnn1CC1CCCO1)N1CCN(c2cc(Cl)ccc2C)CC1 (stereo not given)	36.2%
CC(C)[C@H](NC(=O)OC(C)(C)C)c1nnc(S(=O)(=O)Cc2c(F)cccc2Cl)o1	-5.9%
C=C(C)COc1ccc(-c2nc(N)ncc2Oc2ccccc2OCC)c(O)c1	18.1%
COC(=O)c1sc(NC(=O)c2ccco2)nc1C	-3.1%
Cc1cc(C)cc(N2C(=O)CC(N3CCOCC3)C2=O)c1 (stereo not given)	1.2%
CCOc1ccc(OC(=O)c2cccnc2)cc1	10.2%
O=C(c1cccc(F)c1)N1CCN(c2cccc(Cl)c2)CC1	26.8%
CCn1c(SCC(=O)Nc2nc(-c3ccccc3)cs2)nnc1-c1ccccc1O	55.5% (active)
Cc1nc(NC(=O)CSc2ccccc2N)sc1C	3%
Cc1cccc(C)c1NC(=O)CSc1nnc(-c2ccoc2C)n1C	-5.8%
CCCc1nc(N2CCOCC2)c(C#N)c2c1CCCC2	-0.6%
Cc1cccc(-n2nnc(C(=O)Nc3ccc(F)cc3)c2N)c1	4.2%
O=CNC1CCCc2c1[nH]c1ccc(Cl)cc21 (stereo not given)	12.8%

Compound	cytotoxicity
Cc1oc2cc(O)cc(C)c2c(=O)c1-c1cnn(-c2ccccc2)c1	61.3% (active)
CSCC[C@@H](Nc1nc(-c2ccccc2)nc2c1oc1ccccc12)C(=O)O	20%
O=C(NC1CCCc2ccccc21)C1CCN(S(=O)(=O)c2cnc[nH]2)CC1 (stereo not given)	-2.5%
CC(=O)OC[C@H]1O[C@@H](n2ncc(=O)[nH]c2=O)[C@H](OC(C)=O)[C@@H]1OC(C)=O	54.7% (active)
O=C(CN1CCCC1)N1c2ccccc2Sc2ccccc21	-4.5%
CCOc1ccc(-c2n[nH]c(C)c2Oc2ccccc2OC)c(O)c1	2.5%
Cc1cccc(NC(=O)CSc2nnc(-c3ccccc3)n2N)c1	1%
CC1N=C2c3ccccc3N=C(SCc3cc(=O)n4cc(Cl)ccc4n3)N2C1=O (stereo not given)	5.7%
Cc1ccc(C2c3c(oc4cc(C)c(C)cc4c3=O)C(=O)N2CCCN2CCOCC2)cc1 (stereo not given)	-5.4%
Cc1nc2ccccc2n1-c1ccccc1	-12.4%
O=C(Nc1cc(C(F)(F)F)ccc1N1CCOCC1)c1ccco1	-2.4%
COc1ccc(C(=O)OC(C)CN2CCOCC2)cc1OC (stereo not given)	-10%
Fc1ccc(Br)cc1C1C=C(c2cccnc2)Nc2ncnn21 (stereo not given)	10.9%
CCN1CCN(c2ncc3c(n2)CC(c2ccc(OC)c(OC)c2)CC3=O)CC1 (stereo not given)	14.6%
O=C(C(Cc1ccccc1)n1cccc1)N1CCc2ccccc21 (stereo not given)	-1.9%
CCN(CC(=O)Nc1ccc2c(c1)OCCO2)C(=O)C1CCCCC1	-7.3%
Cn1c(=O)n(-c2ccccc2)c(=O)c2c3c(sc21)COC(C)(C)C3	-13.9%
O=S(=O)(NCCO)c1cccc2cccnc12	-9.3%
O=C(Cc1ccc(Cl)cc1)Nc1ccc(-c2nnc(-c3ccco3)o2)cc1	4.4%
Fc1ccc(-c2cc3nc(-c4ccccc4)cc(N4CCN(CCN5CCOCC5)CC4)n3n2)cc1	44.9%
CCN(CC)S(=O)(=O)c1ccc(-c2nnc(SCC(=O)Nc3nc(C)cs3)o2)cc1	20.5%
Cc1nc(N)c(C#N)c(-c2ccccc2)c1C	18.7%
COC(=O)Nc1nc2ccc(Sc3ccccc3)cc2[nH]1	57.5% (active)
O=C(COc1cc(=O)n2c(n1)SCCC2)c1ccccc1	-1.2%
COc1ccccc1N1CCN(c2nc(N)c(C#N)c(CC#N)c2C#N)CC1	-4.3%

Compound	cytotoxicity
Cc1ccc2c(C)nc(Nc3nc(CSc4nnnn4-c4ccccc4)cc(=O)[nH]3)nc2c1	54.8% (active)
Cc1[nH]c2ccc(-c3nnc(SCC(=O)c4ccc(F)cc4)o3)cc2c1C	-0.1%
CCC(=O)Nc1ccc(NC(=O)c2c(C)nc3ccccn23)cc1	-2.5%
CC1=C(C(=O)Nc2ccccc2)C(c2ccco2)C(C#N)=C(SCC(=O)OC(C)C)N1 (stereo not given)	49.2%
COc1ccccc1Cn1c2nc3ccccc3nc2c2c(=O)n(CC(C)C)cnc21	5%
Cc1onc(-c2ccccc2Cl)c1C(=O)Oc1cc(N)n(S(=O)(=O)c2ccc(F)cc2)n1	36.8%
NC(=O)CN1C(=O)C(O)(CC(=O)c2ccccc2O)c2ccccc21 (stereo not given)	-20.7%
CCOc1ccc(C(=O)N2CCc3cc(OC)c(OC)cc3C2)cc1OCC	45.5%
CCc1ccc(-n2c(SCC(=O)Nc3cc(C)[nH]n3)nc3[nH]ncc3c2=O)cc1	-4.9%
OC(CN1CCN(c2cccc(C(F)(F)F)c2)CC1)c1c[nH]c2ccccc12 (stereo not given)	30.5%
Cc1nc(NCc2ccco2)c2c3c(sc2n1)CCC3	52% (active)
COc1ccc(OC)c(C2CC(=O)c3c([nH]c(C(=O)OCC4CCCO4)c3C)C2)c1 (stereo not given)	7.8%
Cc1nc(NC2=NCN(Cc3ccc4c(c3)OCO4)CN2)nc2ccccc12	15.2%
O=C(CN1CCN(c2ccccc2F)CC1)Nc1ccccc1F	-7%
COc1ccc(OC)c(NS(=O)(=O)c2ccc(SC)cc2)c1	30.3%
Cn1c(=O)c2c(nc(NCc3cccnc3)n2Cc2cccc(C(F)(F)F)c2)n(C)c1=O	-17.6%
O=C(NCc1ccc2c(c1)OCO2)c1ccc(-c2ccc(Cl)cc2)o1	61.3% (active)
O=C(Nc1ccccc1F)C1CCCN(S(=O)(=O)c2cccc3cccnc23)C1 (stereo not given)	7%
Cc1cc(=O)oc2c(N)c(O)ccc12	-2.8%
COc1ccc2c(c1)Sc1ccccc1N2CCN(C)C	27.8%
Cc1cc2cc(CN(Cc3ccc4c(c3)OCO4)Cc3nnnn3C3CCCC3)c(=O)[nH]c2cc1C	2.4%
CCC(c1nnnn1C1CCCCC1)N(Cc1ccco1)Cc1cc2ccc(OC)cc2[nH]c1=O (stereo not given)	64.5% (active)
COc1cccc(C2=CC(c3ccc(N(C)C)cc3)n3nnnc3N2)c1 (stereo not given)	-3.6%
C/C(Cl)=C/Cn1c(NCCN(C)C)nc2c1c(=O)n(C)c(=O)n2C	10.3%
O=C(Nc1cccc(-c2nc3ccccc3[nH]2)c1)c1ccco1	9.8%

— PubChem BioAssay AID431 (Sanford-Burnham Center for Chemical Genomics, 2006)
